In paper PMC10668032, “Altered binding affinity of SIX1-Q177R correlates with enhanced WNT5A and WNT pathway effector expression in Wilms tumor”:
Over roughly 33,000 sequences, “e-score” has its median near -0.053; the highest 2% begin near 0.38. This is one part of a sample in which the highest values are shown more often than they occur.

biological target: T1, SIX1 homeodomain (reference allele) (human, UniProt Q15475 108-198); assay: universal protein binding microarray; Universal all-10-mer PBM (8x60K, AMADID 030236), 300 nM GST-tagged protein, Alexa Fluor 488 anti-GST; buffer, salt, pH and temperature not stated (as in Berger); high values mean tight binding; conditions: protein: ivt; tags: N-terminal GST; dsDNA, one strand shown
T1 sequence: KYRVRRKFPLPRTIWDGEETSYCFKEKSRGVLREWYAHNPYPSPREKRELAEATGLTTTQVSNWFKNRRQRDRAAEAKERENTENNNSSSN
Method in brief: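 Homeodomains fused to GST were made by in vitro transcription/translation and measured by anti-GST western blot with a recombinant GST standard curve. At 300 nM final concentration, they were applied in duplicate to universal 'all 10-mer' protein binding microarrays (8×60K format).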

Sequence	binding signal
CTCAAGGA	0.164 ± 0.0491 E-score
CCGGATTA	0.351 ± 0.0231 E-score
ATATCATA	0.442 ± 0.0274 E-score
AGATATCC	0.442 ± 0.0272 E-score
TACTGCTA	0.189 ± 0.0325 E-score
ATACCTGG	0.27 ± 0.0557 E-score
GATACCCA	0.4758 ± 0.00303 E-score
AGGGATGA	0.176 ± 0.025 E-score
ATATTTGA	0.173 ± 0.0606 E-score
CGCGTATA	0.232 ± 0.0592 E-score
ACCGGTAT	0.37 ± 0.0044 E-score
TAATCTCA	0.186 ± 0.0184 E-score
ATACTTAA	0.19 ± 0.132 E-score
AAATCCCC	0.181 ± 0.0853 E-score
AACACCGC	0.293 ± 0.041 E-score
CAGCTATA	0.172 ± 0.0266 E-score
AGAAGATA	0.201 ± 0.105 E-score
CAGATCAG	0.353 ± 0.0153 E-score
ACGGATAT	0.4283 ± 0.00251 E-score
GGATTATA	0.362 ± 0.0571 E-score
ACAATATG	0.239 ± 0.0268 E-score
CGTATCAA	0.466 ± 0.026 E-score

Sequence	binding signal
CAGGTGTA	0.272 ± 0.00711 E-score
ACGGATGA	0.211 ± 0.0174 E-score
CCTGGATA	0.313 ± 0.0384 E-score
ATGATCGC	0.265 ± 0.0383 E-score
ACTGATCA	0.181 ± 0.00344 E-score
CGCGATAC	0.458 ± 0.000728 E-score
CGGGGATA	0.413 ± 0.0228 E-score
CTATCCAG	0.199 ± 0.0567 E-score
CGATACAA	0.288 ± 0.0425 E-score
GTGAGATA	0.388 ± 0.0283 E-score
CACGGATC	0.405 ± 0.0341 E-score
AGATACGG	0.401 ± 0.00895 E-score
GATCCGAC	0.389 ± 0.0403 E-score
ATCCTTCG	0.228 ± 0.0545 E-score
CTCAGATA	0.31 ± 0.032 E-score
GAGGAATA	0.21 ± 0.0309 E-score
CTAGATAC	0.349 ± 0.00583 E-score
TATGCGAA	0.164 ± 0.0286 E-score
ACGTCTCA	0.322 ± 0.0324 E-score
AGATAATA	0.245 ± 0.114 E-score
CTATCAAA	0.258 ± 0.141 E-score
ATTGATAC	0.465 ± 0.0161 E-score

Sequence	binding signal
ATACCTCG	0.342 ± 0.0353 E-score
ACAGATAT	0.356 ± 0.0703 E-score
TACATATA	0.254 ± 0.00881 E-score
AGAACACC	0.179 ± 0.0208 E-score
CGTGATCA	0.181 ± 0.00373 E-score
ATGAATAC	0.2845 ± 0.00167 E-score
CGATCGAG	0.21 ± 0.0298 E-score
GAGGGATC	0.397 ± 0.00899 E-score
ATACCCAG	0.382 E-score
GTATTAGA	0.237 ± 0.0563 E-score
ATACTCAG	0.35 ± 0.0154 E-score
AATCTGAT	0.289 ± 0.0333 E-score
GCGTCTCA	0.209 ± 0.0176 E-score
ATCGGACC	0.229 ± 0.0739 E-score
ATTGATGC	0.182 ± 0.0328 E-score
ATGGGATC	0.368 ± 0.0389 E-score
CCACTATC	0.227 ± 0.0482 E-score
CCCCGTAG	0.176 ± 0.139 E-score
CTTTGATA	0.331 ± 0.0715 E-score
ATGATCGG	0.294 ± 0.0125 E-score
AGGGATAT	0.45 ± 0.0188 E-score
AGACGATA	0.363 ± 0.0344 E-score

Sequence	binding signal
AGATTAAT	0.2 ± 0.0731 E-score
AGTGTCAA	0.168 ± 0.0652 E-score
ATACCCAC	0.392 E-score
AATATGGT	0.177 ± 0.105 E-score
AGTATACG	0.26 ± 0.0621 E-score
CGTATTGA	0.23 ± 0.0207 E-score
ATACTGCA	0.242 ± 0.0213 E-score
CAACACCC	0.24 ± 0.00973 E-score
ACTAGTAT	0.249 ± 0.0623 E-score
CTAGATGC	0.153 ± 0.0669 E-score
CTATCCTC	0.282 ± 0.0379 E-score
ATTAACAC	0.258 ± 0.0441 E-score
ACACCTCC	0.347 ± 0.0177 E-score
ACTATCCG	0.35 ± 0.00425 E-score
ATACATGG	0.3102 ± 0.0018 E-score
CACAGATC	0.277 ± 0.0367 E-score
CCCTATCA	0.429 ± 0.0145 E-score
CAGGTATA	0.276 ± 0.0442 E-score
CGGCTCGA	0.15 ± 0.146 E-score
CCTATGTA	0.156 ± 0.0122 E-score
TGATGCCA	0.152 ± 0.025 E-score
GTCTGGTA	0.151 ± 0.048 E-score

Sequence	binding signal
ATACGCCG	0.277 ± 0.0315 E-score
CCGTATCA	0.486 ± 0.00556 E-score
CGCGATCA	0.272 ± 0.00455 E-score
AGTATCAT	0.473 ± 0.0218 E-score
AGGCCGAT	0.153 ± 0.00796 E-score
ATACCGTC	0.396 ± 0.0211 E-score
CTGAAACC	0.155 ± 0.0131 E-score
AAAGATAC	0.365 ± 0.0561 E-score
ACGGTGTA	0.255 ± 0.00781 E-score
GCACGATA	0.325 ± 0.00783 E-score
CCGGCATC	0.201 ± 0.0414 E-score
GATATACC	0.4592 ± 0.00376 E-score
AGATCCGC	0.333 ± 0.0252 E-score
TGATACAA	0.337 ± 0.0251 E-score
ATATCTCG	0.378 ± 0.0423 E-score
ACAGGATC	0.283 ± 0.00359 E-score
GGCGTATA	0.179 ± 0.0032 E-score
ACGCTATC	0.296 ± 0.0306 E-score
TGGTGACA	0.156 ± 0.0327 E-score
ACGATCCT	0.347 ± 0.0269 E-score
GATGCGGA	0.199 ± 0.0357 E-score
GGTACACC	0.298 ± 0.064 E-score
